Results filed as inconclusive are left out. Activity calls are given as the source filed them. Unless noted, calls follow the shape of the dose curve; as a rule, active = well fitted curve in the direction sought with a large enough effect; inconclusive = small, poorly fitted or top-dose-only effect, or another doubt; inactive = no such curve, though single readings can be large or run the other way.
test: qHTS for differential inhibitors of proliferation of Plasmodium falciparum line HB3 (AID 1886); settings: Potency: Plasmodium falciparum HB3 proliferation inhibition; series mostly up to 28.7 µM; activity change, negative = inhibition: at the top concentration;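 also: parasites grown with compound for 72 h before SYBR Green readout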; also: potency is read from the fitted curve at half-maximal effect;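 as to activity change, negative = inhibition: plate controls were vehicle for no effect and reference inhibitor for full effect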

Row | Compound | activity change, negative = inhibition | Potency
1 | CC(C)c1cccc(C(C)C)c1O | 0.613% (inactive) | 
2 | CCC1(c2ccc(N)cc2)CCC(=O)NC1=O (stereo unspecified) | -7.69% (inactive) | 
3 | O=c1[nH]oc2c1CCNC2 | -2.98% (inactive) | 
4 | C=C(C)[C@H]1CN[C@H](C(=O)O)[C@H]1CC(=O)O | -5.97% (inactive) | 
5 | CC(NC(C)(C)C)C(=O)c1cccc(Cl)c1 (stereo unspecified) | -13.7% (inactive) | 
6 | CN1C(=O)CCS(=O)(=O)C1c1ccc(Cl)cc1 (stereo unspecified) | -3.45% (inactive) | 
7 | NCCc1ccc(O)cc1 | 0.46% (inactive) | 
8 | C[C@]12CCC(=O)C=C1CC[C@@H]1[C@@H]2CC[C@]2(C)C(=O)CC[C@@H]12 | -21.4% (inactive) | 
9 | O=P1(N(CCCl)CCCl)NCCCO1 (stereo unspecified) | -0.13% (inactive) | 
10 | CCCCC/C=C\C/C=C\C/C=C\C/C=C\CCCC(=O)NCC(=O)O |  | 14.1 µM (active)
11 | CC(C)N(CCC(C(N)=O)(c1ccccc1)c1ccccn1)C(C)C (stereo unspecified) |  | inactive
12 | CC(=O)N1CCN(c2ccc(OC[C@H]3CO[C@](Cn4ccnc4)(c4ccc(Cl)cc4Cl)O3)cc2)CC1 |  | 11.2 µM (active)

test: qHTS Assay for Modulators of Human Peripheral Myelin Protein 22 (PMP22) Expression/Activity (AID 1967; active = well fitted curve in the direction sought with a large enough effect in the signal ratio; the % refers to the signal ratio;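 also: 0% = untreated cells and 100% end not stated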); settings: Cell-based PMP22 reporter, dual-color luciferase ratio, mouse Pmp22 promoter in mouse Schwann cells; series mostly up to 115 µM; activity change (ratio): at the top concentration
Summary of the method: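 Readout is the corrected green/red luminescence ratio after 24 h compound exposure, normalised to untreated cells (0%). Engineered MSC80 mouse Schwann cells express green luciferase from the mouse Pmp22 promoter and red luciferase from EF-alpha as internal control.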

Row | Compound | activity change (ratio)
13 | CC(C)c1cccc(C(C)C)c1O | 2.92% (inactive)
14 | CC(NC(C)(C)C)C(=O)c1cccc(Cl)c1 (stereo unspecified) | 18.5% (inactive)
15 | NCCc1ccc(O)cc1 | 20.7% (inactive)
16 | CC(C)N(CCC(C(N)=O)(c1ccccc1)c1ccccn1)C(C)C (stereo unspecified) | 1.27% (inactive)
